Source: PubChem BioAssay (NCI)
About 79,000 compounds went through this panel and 15% of them were active in at least one assay; those are over-represented in the sample as a whole. Unmarked numbers belong to inactive results. Calls of active or inactive are those of the source. Rule as the data show it: active = growth inhibition above about 70%; inactive = the rest.

Tests used:
[1] = NCI Yeast Anticancer Drug Screen. Data for the rad50 strain (AID 155);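 also: 0% = growth of vehicle-only cultures of the same strain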; conditions: S. cerevisiae rad50 strain growth inhibition, stronger effect = higher value
Method in brief: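 Readout: growth inhibition relative to vehicle-treated cultures. Compound exposure was carried out in a genetically defined yeast strain deficient in DNA damage repair.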

[2] = NCI Yeast Anticancer Drug Screen. Data for the mec2-1 strain (AID 157); conditions: S. cerevisiae mec2-1 strain, stronger effect = higher value
Method in brief: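 Strain: mec2-1 (DNA repair/cell cycle alteration). Compound exposure, then growth measured; inhibition expressed relative to vehicle.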

[3] = NCI Yeast Anticancer Drug Screen. Data for the sgs1 mgt1 strain (AID 161);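 also: 0% = growth of cultures given vehicle only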; conditions: S. cerevisiae sgs1 mgt1 strain, stronger effect = higher value
Method in brief: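 Read-out: growth inhibition vs vehicle controls. Cells: mutant yeast strain deficient in DNA damage repair.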

[4] = NCI Yeast Anticancer Drug Screen. Data for the cln2 rad14 strain (AID 165);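 also: 0% = growth equal to vehicle treated cultures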; conditions: S. cerevisiae cln2 rad14 strain, stronger effect = higher value
Method in brief: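 Compounds are applied to the cln2 rad14 yeast strain, and growth is then compared with that of vehicle-treated cultures to give inhibition.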

[5] = NCI Yeast Anticancer Drug Screen. Data for the bub3 strain (AID 167); conditions: S. cerevisiae bub3 mutant strain, stronger effect = higher value
Method in brief: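 Readout: yeast growth inhibition, expressed relative to vehicle-only wells. The test organism is a mutant strain from a panel with lesions in DNA repair or checkpoint genes.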

[6] = NCI Yeast Anticancer Drug Screen. Data for the mlh1 rad18 strain (AID 175); conditions: S. cerevisiae mlh1 rad18 strain growth inhibition, stronger effect = higher value
Method in brief: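 Read-out is yeast growth inhibition, calculated against vehicle-only controls. The compound was applied to a strain engineered with DNA damage repair alterations.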

[7] = at 5.0 µM (retest, dose inferred, filed as 0.5)
[8] = at 50.0 µM (retest, dose inferred, filed as 5.0)

Structure (SMILES)	growth inhibition [1, 7]	growth inhibition [1, 8]	growth inhibition ([1]; at 50.0 µM)	growth inhibition [2, 7]	growth inhibition [2, 8]	growth inhibition ([2]; at 50.0 µM)	growth inhibition [3, 7]	growth inhibition [3, 8]	growth inhibition ([3]; at 50.0 µM)	growth inhibition [4, 7]	growth inhibition [4, 8]	growth inhibition ([4]; at 50.0 µM)	growth inhibition [5, 7]	growth inhibition [5, 8]	growth inhibition ([5]; at 50.0 µM)	growth inhibition [6, 7]	growth inhibition [6, 8]	growth inhibition ([6]; at 50.0 µM)
CC1CCC(C(C)C)C(OC(=O)Nc2ccc(S(=O)(=O)N(C)C)cc2)C1 (configuration not stated)	25%	82% (active)	96% (active)	18%	92% (active)	95.2% (active)	46%	83% (active)	96% (active)	8%	82% (active)	95.5% (active)	29%	90% (active)	92.5% (active)	32%	88% (active)	95.8% (active)
COc1cc(NCC(C#N)C#N)ccc1N=Nc1ccc(Cl)cc1	-5%	58%	86.2% (active)	-2%	67%	70.8% (active)	4%	72% (active)	85.3% (active)	-7%	46%	76.8% (active)	-23%	87% (active)	79.5% (active)	-37%	81% (active)	82.7% (active)
C[C@]12CC[C@H]3[C@@H](CCC4=CC(=O)CC[C@@]43C)[C@@H]1CC[C@@H]2O[Si](O[C@H]1CC[C@H]2[C@@H]3CCC4=CC(=O)CC[C@]4(C)[C@H]3CC[C@]12C)(O[C@H]1CC[C@H]2[C@@H]3CCC4=CC(=O)CC[C@]4(C)[C@H]3CC[C@]12C)c1ccccc1	5%	59%	75.9% (active)	1%	62%	89.9% (active)	-1%	93% (active)	97.5% (active)	-6%	33%	58.6%	4%	77% (active)	81.5% (active)	1%	84% (active)	94.8% (active)
Nc1ccc(C(=O)/C=C/c2ccccn2)cc1	3%	45%	8.2%	-6%	64%	31.4%	1%	60%	17.8%	9%	38%	17.6%	-1%	79% (active)	66.8%	6%	82% (active)	27.9%
OC(Cn1cncn1)(Cn1cncn1)c1ccc(Cl)cc1Cl	66%	65%	62.6%	62%	59%	54.5%	38%	65%	63.2%	71% (active)	77% (active)	60.8%	65%	74% (active)	56.7%	75% (active)	81% (active)	48.2%
O=C1CSC(=S)N1/N=C/c1ccc(Cl)c([N+](=O)[O-])c1	28%	86% (active)	63.8%	0%	40%	52.1%	2%	77% (active)	27.4%	-16%	40%	-37.7%	-8%	46%	57.9%	2%	91% (active)	61.2%
CCCCCCCCCCCC[n+]1ccc(C)cc1	33%	99% (active)	98.2% (active)	76% (active)	100% (active)	99.2% (active)	33%	99% (active)	99% (active)	20%	99% (active)	96.8% (active)	80% (active)	99% (active)	98.9% (active)	18%	99% (active)	98.3% (active)
O=c1ccc2nc3ccccc3sc-2c1	-13%	98% (active)	95.4% (active)	22%	98% (active)	8.1%	5%	98% (active)	76.8% (active)	-6%	98% (active)	49.8%	7%	98% (active)	92.1% (active)	4%	98% (active)	95.5% (active)
CC(C)CC(CC(C)C)NCC(C)OC(=O)C(c1ccccc1)c1ccccc1 (configuration not stated)	-1%	94% (active)	29.2%	-8%	78% (active)	50.3%	-3%	97% (active)	84.8% (active)	-3%	73% (active)	20.9%	-9%	93% (active)	68.2%	18%	96% (active)	95.2% (active)
OC(c1cc(-c2ccc(Cl)c(Cl)c2)nc2ccccc12)C1CCCCN1 (configuration not stated)	95% (active)	70% (active)	38.2%	100% (active)	12%	32.8%	84% (active)	77% (active)	9.85%	99% (active)	29%	-14.2%	99% (active)	61%	66.3%	99% (active)	92% (active)	88.5% (active)
CCC(c1ccc(Cl)cc1)C(C#N)c1ccc(Cl)cc1 (configuration not stated)	10%	55%	84.3% (active)	-1%	33%	61.5%	-3%	46%	68.1%	-8%	12%	11.4%	6%	44%	41.8%	2%	52%	76.4% (active)
Nc1c(Cl)[nH]c(C(F)(F)F)nc1=S	-2%	-7%	5.2%	-7%	-1%	-4.75%	-9%	-7%	-2.45%	-7%	4%	15.3%	-3%	10%	-9.45%	0%	1%	23.3%
O=c1c2ccccc2c2ccccc2n1O	93% (active)	92% (active)	97.5% (active)	95% (active)	95% (active)	97% (active)	93% (active)	94% (active)	96.5% (active)	76% (active)	89% (active)	93.8% (active)	88% (active)	91% (active)	95% (active)	94% (active)	94% (active)	98.3% (active)
CCCCCCCCc1cc[n+](C2=C([O-])c3ccccc3C(=O)C2=O)cc1	99% (active)	97% (active)	98.8% (active)	100% (active)	93% (active)	98.2% (active)	100% (active)	98% (active)	99% (active)	99% (active)	95% (active)	98.5% (active)	99% (active)	99% (active)	98.8% (active)	100% (active)	99% (active)	98.2% (active)
